Measured values from PubChem BioAssay (NCATS).
Records with an inconclusive call do not appear. The source made the active and inactive calls. Unless noted, the call rests on the fitted dose curve; in most records, active means well fitted curve in the direction sought with a large enough effect; inconclusive means small, poorly fitted or top-dose-only effect, or another doubt; inactive means no such curve, though single readings can be large; an effect the other way counts as inactive or inconclusive.

Columns and labels:
[1] = Quantitative High-Throughput drug screen in 47 multiple myeloma cell lines against the NCATS MIPE library collection: OPM2_DSMZ cell viability assay (AID 1919872); further: nearly all actives have a fitted effect of over 30% in size
Outline: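 Myeloma cells (500 per well) were exposed to MIPE 4.0 compounds by pin transfer and incubated 48 hours at 37C, 5% CO2. Viability was read as ATP by CellTiter-Glo luminescence, normalised to DMSO (100%) and media-only (0%) wells.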

[2] = Quantitative High-Throughput drug screen in 47 multiple myeloma cell lines against the NCATS MIPE library collection: KMS28BM_JCRB cell viability assay (AID 1919874); further: nearly all actives have a fitted effect of over 35% in size
Outline: (§1)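 qHTS format: cells plated (500/well), pin-dosed with MIPE 4.0 compounds, kept 48 h at 37 °C. Readout was CellTiter-Glo luminescence, median RLU.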

[3] = Quantitative High-Throughput drug screen in 47 multiple myeloma cell lines against the NCATS MIPE library collection: KMS11_JCRBsus cell viability assay (AID 1919873); further: nearly all actives have a fitted effect of over 50% in size
Outline: as §1

[4] = qHTS for identification of novel therapeutic agents for treatment of microphthalmiaassociated transcription factor (MiT) renal cell carcinoma (RCC) (AID 1963991; calls by dose curve); details: CellTiter-Glo, 48 h; for z-score: stronger effect = lower value; for Potency: active = Z-AUC below -0.8 in all three lines
Outline: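 Curves over 11 concentrations were fitted to CellTiter-Glo luminescence, scaled between empty wells (0%) and DMSO (100%) viability. Cells were UOK109, UOK124 and UOK145 TFE3-fusion RCC lines at 500/well, exposed 48 hours at 37 C.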

[5] = qHTS drug screen for cell cycle checkpoint inhibitors in PARPi-resistant BRCA-mutant ovarian cancer cell lines. (AID 1963452; calls by dose curve); details: PEO1/OlaR viability, CellTiter-Glo luminescence, 96 h; for Z-AUC: stronger effect = lower value
Outline: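 PEO1, PEO4 and PEO1/OlaR ovarian cancer cells, 600 per well, exposed 96 h at 37C to a dilution series. Viability read by CellTiter-Glo luminescence, normalized to DMSO and empty wells; activity summarized as Z-AUC.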

[6] = qHTS profiling for inhibitors of Plasmodium falciparum proliferation (AID 504749); further: nearly all actives have a fitted effect of over 60% in size;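 on activity, negative = inhibition: 0% = DMSO vehicle and full inhibition = artemisinin control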; details: P. falciparum in erythrocytes, SYBR Green DNA, 72 h
Outline: (§2)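 Quantitative HTS: compounds pinned into medium, infected erythrocytes added (0.3% parasitemia, 2.5% hematocrit), 72 h culture at 37 C under 5% CO2. Saponin/Triton lysis with SYBR Green I, overnight RT, then fluorescence read.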

3D7 = experiment: as above; details: P. falciparum in erythrocytes, SYBR Green DNA, 72 h; series mostly up to 28.7 µM
Outline: as §2

7G8 = experiment: as above; details: P. falciparum in erythrocytes, SYBR Green DNA, 72 h; series mostly up to 28.7 µM
Outline: as §2

AA1029 = experiment: as above; details: P. falciparum in erythrocytes, SYBR Green DNA, 72 h; series mostly up to 28.7 µM
Outline: as §2

[7] = TFE3-RCC UOK109 viability, measured here: UOK109 Z-AUC
[8] = TFE3-RCC viability, measured here: UOK124 Z-AUC
[9] = TFE3-RCC viability, measured here: UOK145 Z-AUC
[10] = measured here: PEO1 parental Z-AUC
[11] = at 28.7 µM (top of the series), parasite line A
[12] = at 28.7 µM (top of the series), parasite line B
[13] = at 12.8 µM (top of the series), parasite line A
Potency means the concentration at half of the fitted maximal effect.

For `O=C1NC(=O)C(=Cc2ccc3nccnc3c2)S1`, the Potency [1] was “inactive” and the Potency [2] was 7.24 µM (active).

With `O=C(OCC#CCSc1nnc(-c2cccc3ccccc23)o1)c1cc2ccccc2s1` the Potency [1] was “inactive”, the Potency [3] was “inactive” and the Potency [2] was 3.32 µM (active). The z-score [4, 7] was 0.144, the z-score [4, 8] was 0.66 and the z-score [4, 9] was 0.162.

In the case of `CN1CCN(CCOc2cc(OC3CCOCC3)c3c(Nc4c(Cl)ccc5c4OCO5)ncnc3c2)CC1`, the Potency [1] is reported as “inactive”, the Potency [3] is reported as 23.5 µM (active) and the Z-AUC [5] is reported as 0.642 (inactive). The Z-AUC [5, 10] was 0.934 and the Z-AUC ([5]; measured here: PEO4 Z-AUC) was 1.23.

With `N#Cc1ccc(NC(=O)Nc2ccccc2Br)c2n[nH]nc12` the Potency [1] was “inactive”, the Z-AUC [5] was 1.45 (inactive) and the Z-AUC [5, 10] was 0.952. For the same compound, the Z-AUC ([5]; measured here: PEO4 Z-AUC) was 1.04.

In the case of `COc1ccc2c(Oc3ccc(NC(=O)c4c(C)n(CC(C)(C)O)n(-c5ccccc5)c4=O)nc3)ccnc2c1`, the Potency [1] is reported as “inactive”, the Potency [2] is reported as “inactive” and the Z-AUC [5] is reported as 0.509 (inactive). The Z-AUC [5, 10] was 0.436 and the Z-AUC ([5]; measured here: PEO4 Z-AUC) was -0.433.

With `CC1(C)CCC2=C(O1)c1ccccc1C(=O)C2=O` the Potency [1] was 16.6 µM (active), the Potency [3] was 26.4 µM (active) and the Z-AUC [5] was 0.0983 (inactive). The Z-AUC [5, 10] was -0.291 and the Z-AUC ([5]; measured here: PEO4 Z-AUC) was 0.134.

With `O=C1c2c(O)cc(O)cc2O[C@H](c2cc(O)c(O)c(O)c2)[C@H]1O` the Potency [1] was 18.7 µM (active) and the Potency [2] was “inactive”.

For `NC(=O)c1cnc(-c2ccc(C3(N)CCC3)cc2)c(-c2ccccc2)c1`, the Potency [1] was 20.9 µM (active), the Z-AUC [5] was 0.0998 (inactive) and the Z-AUC [5, 10] was -0.472. The Z-AUC ([5]; measured here: PEO4 Z-AUC) was -0.533.

For `CCOc1ccc(Nc2nc(-c3c(C)nc4ccccn34)cs2)cc1`, the Potency [1] was 0.0037 µM (active), the Potency [3] was “inactive” and the Potency [2] was “inactive”. For the same compound, the Z-AUC [5] was -0.0903 (inactive), the Z-AUC [5, 10] was -0.777 and the Z-AUC ([5]; measured here: PEO4 Z-AUC) was 0.137. For the same compound, the Potency ([4]; TFE3-RCC UOK109 viability) was 0.00235 µM (active), the z-score [4, 7] was -1.91 and the z-score [4, 8] was -2.79. It also gave a z-score [4, 9] of -1.17.

For `O=C1NC(=O)C(=Cc2ccc(-c3ccc(F)cc3)o2)S1`, the Potency [1] was “inactive”, the Potency [3] was “inactive” and the Potency [2] was “inactive”.

With `C[C@]12CC[C@@H]3c4ccc(O)cc4C[C@@H](CCCCCCCCCS(=O)CCCC(F)(F)C(F)(F)F)[C@H]3[C@H]1CC[C@H]2O` (stereo not given in full) the Potency [1] was “inactive”, the Potency [3] was 2.09 µM (active) and the Z-AUC [5] was -0.724 (inactive). For the same compound, the Z-AUC [5, 10] was -0.171, the Z-AUC ([5]; measured here: PEO4 Z-AUC) was -1.07 and the z-score [4, 7] was 1.23. For the same compound, the z-score [4, 8] was 0.607 and the z-score [4, 9] was 0.767.

With `C=C1C(=O)OC2C=C(C)CCC=C(C)CCC12` (stereo not given) the Potency [1] was 20.9 µM (active), the Potency [3] was 20.9 µM (active) and the Potency [2] was 18.7 µM (active). For the same compound, the z-score [4, 7] was 0.459, the z-score [4, 8] was 0.643 and the z-score [4, 9] was 0.399.

With `C=C1C(=O)OC(CCCCCCCC)C1C(=O)O` (stereo not given) the Potency [1] was “inactive”, the Potency [2] was “inactive” and the Z-AUC [5] was 0.778 (inactive). The Z-AUC [5, 10] was 0.453, the Z-AUC ([5]; measured here: PEO4 Z-AUC) was 0.342 and the z-score [4, 7] was 0.725. The z-score [4, 8] was 0.792 and the z-score [4, 9] was 0.524.

For `COc1ccc(-c2nc(N3CCOCC3)c3sc(CN(C)c4ncc(C(=O)NO)cn4)cc3n2)cn1`, the Potency [5] was 0.0616 µM (active) and the Potency ([4]; TFE3-RCC UOK109 viability) was 0.0264 µM (active).

With `O=C1Nc2ccc(Cl)cc2C(C#CC2CC2)(C(F)(F)F)O1` (stereo not given) the activity, negative = inhibition [6, 11] was -18.6% (inactive), the activity, negative = inhibition [6, 12] was 0.376% (inactive) and the outcome (3D7) was “inactive”. For the same compound, the Potency (7G8) was 11.2 µM (active) and the outcome (AA1029) was “inactive”.

With `Cc1cnc(C(=O)O)c[n+]1[O-]` the activity, negative = inhibition [6, 11] was -1.49% (inactive), the activity, negative = inhibition [6, 12] was -8.14% (inactive) and the outcome (3D7) was “inactive”. For the same compound, the Potency (7G8) was “inactive” and the outcome (AA1029) was “inactive”.

For `CS(=O)c1ccc(-c2nc(-c3ccc(F)cc3)c(-c3ccncc3)[nH]2)cc1` (stereo not given), the Z-AUC [5] was 0.509 (inactive), the Z-AUC [5, 10] was 0.495 and the Z-AUC ([5]; measured here: PEO4 Z-AUC) was 0.786.

With `COc1cc(N2CCC(N3CCN(C)CC3)CC2)ccc1Nc1ncc(Cl)c(Nc2ccccc2S(=O)(=O)C(C)C)n1` the Z-AUC [5] was -0.172 (inactive), the Z-AUC [5, 10] was -0.594 and the Z-AUC ([5]; measured here: PEO4 Z-AUC) was -0.618. The Potency ([4]; TFE3-RCC UOK109 viability) was 14.8 µM (active), the z-score [4, 7] was -1.55 and the z-score [4, 8] was -1.62. The z-score [4, 9] was -1.41.

In the case of `CCN(CC)CCOC(=O)c1ccc(N)cc1`, the activity, negative = inhibition [6, 13] is reported as -0.702% (inactive), the outcome (3D7) is reported as “inactive” and the Potency (7G8) is reported as “inactive”. For the same compound, the outcome (AA1029) was “inactive”.

For `CCCCC1C(=O)N(c2ccccc2)N(c2ccccc2)C1=O`, the Potency (7G8) was “inactive”.

For `Clc1ccc(Cn2c(CN3CCCC3)nc3ccccc32)cc1`, the Z-AUC [5] was 1.16 (inactive), the Z-AUC [5, 10] was 0.912 and the Z-AUC ([5]; measured here: PEO4 Z-AUC) was 1.11. The activity, negative = inhibition [6, 13] was 5.36% (inactive), the outcome (3D7) was “inactive” and the Potency (7G8) was 3.16 µM (active). For the same compound, the outcome (AA1029) was “inactive”.

For `CC(=O)N[C@@H](CS)C(=O)O`, the Z-AUC [5] was 0.621 (inactive), the Z-AUC [5, 10] was 0.869 and the Z-AUC ([5]; measured here: PEO4 Z-AUC) was 0.504. For the same compound, the activity, negative = inhibition [6, 11] was -3.7% (inactive), the activity, negative = inhibition [6, 12] was 16.4% (inactive) and the outcome (3D7) was “inactive”. The Potency (7G8) was “inactive” and the outcome (AA1029) was “inactive”.

For `CCN(CC)CCNC(=O)c1ccc(N)cc1`, the activity, negative = inhibition [6, 11] was 6.98% (inactive), the activity, negative = inhibition [6, 12] was 5.88% (inactive) and the outcome (3D7) was “inactive”. For the same compound, the Potency (7G8) was “inactive” and the outcome (AA1029) was “inactive”.

With `CC(=O)c1ccc(S(=O)(=O)NC(=O)NC2CCCCC2)cc1` the activity, negative = inhibition [6, 11] was 3.57% (inactive), the activity, negative = inhibition [6, 12] was 7.49% (inactive) and the outcome (3D7) was “inactive”. The Potency (7G8) was “inactive” and the outcome (AA1029) was “inactive”.

With `NC(N)=Nc1nc(CSCC/C(N)=N/S(N)(=O)=O)cs1` the activity, negative = inhibition [6, 11] was -15% (inactive), the activity, negative = inhibition [6, 12] was 4.88% (inactive) and the outcome (3D7) was “inactive”. For the same compound, the Potency (7G8) was “inactive” and the outcome (AA1029) was “inactive”.
